Test results from PubChem BioAssay (NCI).
Values joined by “and” are separate entries in the source; they are usually repeats but may differ in a detail not shown here. Equal values may be shown once. This is part of a sample that, as a whole, favours compounds with a hit. Of some 83,000 tested, about 20% had one in any assay.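 Plates (96-well) were seeded with cells, treated with compound at one concentration, and incubated for 48 hours before percent growth was determined.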 Active and inactive are the calls of the source. Rule for the calls: active = growth percent below 10; inactive = the rest.

System: MDA-MB-468 breast
Experiment: NCI-60 one-dose screen, 48 h (100 = growth as untreated, 0 = no growth, -100 = all killed)
Settings: 10 µM unless noted

SMILES	growth
CC1=C2C(=C[C@@](C)(CO)[C@@H]2OC(=O)N(C)CCN(C)C(=O)OC(C)(C)C)C(=O)[C@](C)(O)C12CC2	-10.1% (active)
COc1cc2c(=O)n(CCCn3ccnc3)c3c4cc5c(cc4ccc3c2cc1OC)OCO5	-37.3% (active)
COc1ccc(-c2cn3ccnc3c(-c3ccc4ncn(C5CCCCC5)c4c3)n2)cc1	2.59% (active)
CCCC1(c2ccccc2)NC(=O)NC1=O (stereo not given)	104% (inactive)
CCOc1ccc(N2C(N)=NC(N)=NC2(C)C)cc1	-0.227% (active) and 56.3% (inactive)
COc1ccc(C(O)c2ccccc2)cc1 (stereo not given)	3.29% (active)
COc1cccc2cc(-c3cc4ccccc4[nH]3)c(=NC(=O)c3ccc(Cl)cc3)oc12	75% (inactive)
CC(C)=CC(=O)OCC(=O)O[C@@H]1C[C@]2(C(C)C)O[C@@]1(C)[C@@H]1CC[C@@H](C)[C@H]1[C@@H]2OC(=O)/C=C/c1ccccc1	64.3% (inactive)
O=C(O)c1ccc(-n2cc(/C=N/Nc3ccc(F)cc3)c(-c3cc4ccccc4oc3=O)n2)cc1	119% (inactive)
CCCCCCCCCCCCCCCCCC(=O)Nc1ccc(O)cc1	103% (inactive)
CCCc1cc2c(=O)c(C(=O)OC)c[nH]c2cc1N(CC)CC	119% (inactive)
O=c1ccn(C2CC(O)C(O)C(CO)O2)c(=O)[nH]1 (stereo not given)	149% (inactive)
COc1cc2c(cc1O)CC[C@@H]1[C@@H]2CC[C@]2(C)[C@@H](OCCCN(C)C)CC[C@@H]12	-58.5% (active)
COc1cc(/C=C2\C(=O)Nc3ccccc32)cc(OC)c1O	20.4% (inactive)
COc1ccc(C)cc1OC	137% (inactive)
N#CCNC(=O)c1ccc(-c2ccnc(Nc3ccc(N4CCOCC4)cc3)n2)cc1	9.99% (active)
COc1ccc(-c2cc(-c3cccc(Cl)c3)c(C#N)c(=O)[nH]2)c(OC)c1	113% (inactive)
CSc1nc2ncnc(SC)c2[nH]1	106% (inactive)
O=C1/C(=C/c2ccc(O)cc2O)N=C2SCCCN12	96.1% (inactive)
CC1(C)CC2(C)CC(=O)C1C(C(=O)O)C2C(=O)O (stereo not given)	114% (inactive)

SMILES	growth
Cc1ccc(CC(=O)O)c(C)c1	112% (inactive)
COc1cc(C2c3cc(OC(C)=O)c(OC)cc3CC3C(=O)OCC32)ccc1OC(C)=O (stereo not given)	96% (inactive)
CC(C)(C)OC(=O)N1CCN(CCn2cc(C(F)(F)F)c3c(Cl)ncnc32)CC1	19.4% (inactive)
COc1ccc(-c2ncc(-c3ccccc3)[nH]2)cc1OC	89.1% (inactive)
O=C(Nc1ccccc1)Nc1ncnc2c1ncn2-c1ccc(Cl)cc1	92.2% (inactive)
CCn1cc(C(=O)N/N=C/c2cccc(F)c2)c(=O)c2cc(F)c(N3CCNC(C)C3)c(F)c21 (stereo not given)	71.6% (inactive)
Cc1ccccc1NC(=O)N/C(N)=N/c1nc(-c2cccc([N+](=O)[O-])c2)cs1	6.27% (active)
N#Cc1c(-c2ccc(Cl)cc2)cc(-c2cc(O)ccc2O)nc1N	19.4% (inactive)
COc1cc(C=Nc2oc(-c3ccccc3)c(-c3ccccc3)c2C#N)cc(CN2CCCCC2)c1O	95.6% (inactive)
COc1cc(C2C3=C(COC3=O)N(CCO)c3cc4c(cc32)CCC4)cc(OC)c1OC (stereo not given)	0.574% (active)
COC(=O)c1c[n+]([O-])ccc1OC	106% (inactive)
O=C(CCN1CCCCC1)c1ccc2ccccc2c1	92.1% (inactive)
CC(=O)N1N=C(c2ccc(-n3ccc(C(F)(F)F)n3)c(F)c2)CC1c1ccc[nH]1 (stereo not given)	117% (inactive)
O=C1Nc2ccc(F)cc2/C1=C\c1c(-c2ccccc2)nc2ccccn12	35.6% (inactive)
O=C(NCc1cn(Cc2cccc(Oc3ccccc3)c2)nn1)c1cccnc1Nc1ccccc1	18.1% (inactive)
Oc1ccc(Cn2cc3c(c2-c2ccccc2)CCc2cnoc2-3)cc1	89.2% (inactive)
Cc1ccc(S(=O)(=O)n2cc(C3C(Cl)C(=O)N3c3ccc(N4CCOCC4=O)cc3)c3ccccc32)cc1 (stereo not given)	67.6% (inactive)
CCCCOC(=O)c1ccc(NC(=O)CCl)cc1	50% (inactive)
CCC(CC)n1c(=O)c(SC2=NC3C(NN2)N(CC)C(=O)N3CC)c(C(=O)O)c2ccccc21 (stereo not given)	23% (inactive)
CCOc1ccccc1NC(=O)CCC(=O)OC	99.7% (inactive)
